# Source: the supplement of paper PMC10849652
# Targets with a hit are over-represented here; the source holds about 7,900 in all. About 0.6% of all pairs of compound and target were hits. Unmarked numbers belong to inactive results.
# Assays:
# Test in all cases: log2 fold change, soluble protein after heating vs DMSO (PISA); higher = thermal stabilisation; K562 cells, 10 uM, 30 min; active = over 0.2 and 3.5 SD of the protein, either way, in both replicates (recomputed)
# [1] = compound: CC1=C(C=C(C=C1)NC(=O)C2=CC(=CC=C2)C(C)(C)C#N)NC3=CC4=C(C=C3)N=CN(C4=O)C
# Procedure, shortened: (§1)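 K562 cells at 2×10^6 cells/mL were given 10 μM compound for 30 min. Aliquots then went through 3 min of heating across 48°C-58°C, were pooled, and were extracted in PBS with 0.5% NP-40 at 4°C, and the supernatant after 21,000xg for 90 min was quantified by TMTpro 16plex LC-MS/MS with channel sums equalised. Thermal stability relative to control samples, from duplicates, is given as log2 fold change.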
# [2] = compound: CC1=C(C=C(C=C1)NC(=O)C2=CC(=CC=C2)N(C)C)NC(=O)C3=CC=C(C=C3)O
# Procedure, shortened: as §1
# [3] = compound: CC1=CC=C(C=C1)SC2=C3C=C(SC3=CN=C2)C(=O)N
# Procedure, shortened: as §1
# [4] = compound: CC1=NC(=CC=C1)C2=C(N=C(N2)C(C)(C)C)C3=CC4=NC=CN=C4C=C3
# Procedure, shortened: as §1
# Nexturastat A = compound: CCCCN(Cc1ccc(C(=O)NO)cc1)C(=O)Nc1ccccc1 [Nexturastat A]
# Procedure, shortened: as §1
# vemurafenib = compound: CCCS(=O)(=O)Nc1ccc(F)c(C(=O)c2c[nH]c3ncc(-c4ccc(Cl)cc4)cc23)c1F [vemurafenib]
# Procedure, shortened: as §1
# [5] = compound: CCCS(=O)(=O)Nc1ccc(F)c(C(=O)c2c[nH]c3ncc(Cl)cc23)c1F
# Procedure, shortened: as §1
# [6] = compound: CCCc1cc(C)[nH]c(=O)c1CNC(=O)c1cc(-c2ccnc(N3CCN(C)CC3)c2)cc2c1cnn2C(C)C
# Procedure, shortened: as §1
# givinostat = compound: CCN(CC)Cc1ccc2cc(COC(=O)Nc3ccc(C(=O)NO)cc3)ccc2c1 [givinostat]
# Procedure, shortened: as §1
# barasertib = compound: CCN(CCCOc1ccc2c(Nc3cc(CC(=O)Nc4cccc(F)c4)[nH]n3)ncnc2c1)CCOP(=O)(O)O [barasertib]
# Procedure, shortened: as §1
# Sequence of UniProt Q10471 (Q10471 whole entry, looked up): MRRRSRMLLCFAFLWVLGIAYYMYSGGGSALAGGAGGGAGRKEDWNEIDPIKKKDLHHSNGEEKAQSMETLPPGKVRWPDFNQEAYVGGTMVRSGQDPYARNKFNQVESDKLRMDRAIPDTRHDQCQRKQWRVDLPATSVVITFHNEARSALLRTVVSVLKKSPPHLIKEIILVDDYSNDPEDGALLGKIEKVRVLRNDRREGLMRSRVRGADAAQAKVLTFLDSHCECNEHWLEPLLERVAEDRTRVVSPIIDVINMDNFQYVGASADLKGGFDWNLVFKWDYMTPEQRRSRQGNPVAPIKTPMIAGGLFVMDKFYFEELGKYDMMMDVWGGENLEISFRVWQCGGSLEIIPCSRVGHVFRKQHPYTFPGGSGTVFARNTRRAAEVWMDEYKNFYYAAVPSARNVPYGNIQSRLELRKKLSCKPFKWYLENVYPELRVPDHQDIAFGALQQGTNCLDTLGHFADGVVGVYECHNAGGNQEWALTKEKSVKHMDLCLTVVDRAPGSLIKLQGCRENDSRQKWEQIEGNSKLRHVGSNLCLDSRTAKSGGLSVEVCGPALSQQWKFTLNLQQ
# Sequence of UniProt Q96I24 (Q96I24 whole entry, looked up): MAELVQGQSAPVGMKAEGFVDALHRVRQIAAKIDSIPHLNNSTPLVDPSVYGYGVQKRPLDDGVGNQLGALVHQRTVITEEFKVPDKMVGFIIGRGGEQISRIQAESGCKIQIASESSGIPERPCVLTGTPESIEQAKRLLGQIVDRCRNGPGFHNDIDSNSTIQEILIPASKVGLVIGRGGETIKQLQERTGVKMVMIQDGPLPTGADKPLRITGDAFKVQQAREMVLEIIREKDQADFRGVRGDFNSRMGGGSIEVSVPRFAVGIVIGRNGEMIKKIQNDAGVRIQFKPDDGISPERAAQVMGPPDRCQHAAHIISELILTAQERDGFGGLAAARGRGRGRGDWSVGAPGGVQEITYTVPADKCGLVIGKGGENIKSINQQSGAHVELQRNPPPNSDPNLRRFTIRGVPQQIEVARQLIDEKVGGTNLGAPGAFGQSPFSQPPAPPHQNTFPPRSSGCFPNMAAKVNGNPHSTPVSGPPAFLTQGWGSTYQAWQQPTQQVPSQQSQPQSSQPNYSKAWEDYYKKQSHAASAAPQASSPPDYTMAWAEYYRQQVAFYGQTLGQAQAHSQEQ
# Sequence of UniProt Q00403 (Q00403 whole entry, looked up): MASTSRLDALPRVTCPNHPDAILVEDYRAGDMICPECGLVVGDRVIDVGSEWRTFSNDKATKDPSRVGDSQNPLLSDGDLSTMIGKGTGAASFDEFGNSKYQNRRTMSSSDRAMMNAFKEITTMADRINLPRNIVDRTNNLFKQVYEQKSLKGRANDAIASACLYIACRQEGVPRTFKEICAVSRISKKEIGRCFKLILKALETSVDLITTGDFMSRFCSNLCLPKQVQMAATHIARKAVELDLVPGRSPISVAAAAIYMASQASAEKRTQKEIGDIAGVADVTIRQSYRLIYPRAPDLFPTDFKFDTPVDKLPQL
# Sequence of UniProt Q9BTY2 (Q9BTY2 whole entry, looked up): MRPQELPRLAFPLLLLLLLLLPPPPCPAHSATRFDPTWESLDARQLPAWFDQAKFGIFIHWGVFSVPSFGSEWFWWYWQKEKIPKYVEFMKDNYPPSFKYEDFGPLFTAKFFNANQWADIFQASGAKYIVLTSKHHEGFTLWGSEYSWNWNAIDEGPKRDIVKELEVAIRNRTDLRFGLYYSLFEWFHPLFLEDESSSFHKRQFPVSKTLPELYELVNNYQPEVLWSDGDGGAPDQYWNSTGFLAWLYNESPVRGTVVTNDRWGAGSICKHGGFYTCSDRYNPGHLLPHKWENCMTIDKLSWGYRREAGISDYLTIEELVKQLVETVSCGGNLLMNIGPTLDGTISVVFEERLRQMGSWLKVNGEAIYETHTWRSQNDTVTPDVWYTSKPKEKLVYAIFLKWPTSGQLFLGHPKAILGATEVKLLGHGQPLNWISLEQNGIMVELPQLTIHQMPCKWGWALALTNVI
# Sequence of UniProt Q7Z4Q2 (Q7Z4Q2 whole entry, looked up): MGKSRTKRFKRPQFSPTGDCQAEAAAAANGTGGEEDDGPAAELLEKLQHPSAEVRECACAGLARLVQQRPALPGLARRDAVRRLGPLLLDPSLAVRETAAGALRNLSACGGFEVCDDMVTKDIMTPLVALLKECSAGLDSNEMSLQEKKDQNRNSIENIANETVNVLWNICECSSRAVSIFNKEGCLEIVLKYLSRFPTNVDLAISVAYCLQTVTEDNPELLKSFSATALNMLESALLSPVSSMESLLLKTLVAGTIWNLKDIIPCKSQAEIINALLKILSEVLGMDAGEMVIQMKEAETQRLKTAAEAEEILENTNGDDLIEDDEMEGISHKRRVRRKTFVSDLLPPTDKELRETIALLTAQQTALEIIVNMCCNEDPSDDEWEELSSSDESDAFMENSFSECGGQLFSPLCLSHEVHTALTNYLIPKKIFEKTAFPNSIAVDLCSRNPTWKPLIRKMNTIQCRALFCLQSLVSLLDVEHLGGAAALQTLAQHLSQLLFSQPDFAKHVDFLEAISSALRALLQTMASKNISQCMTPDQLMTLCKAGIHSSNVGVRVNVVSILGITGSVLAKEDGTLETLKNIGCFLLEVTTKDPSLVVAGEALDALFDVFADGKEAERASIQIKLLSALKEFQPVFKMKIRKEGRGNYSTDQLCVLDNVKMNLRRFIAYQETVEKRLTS
# Sequence of UniProt Q53FT3 (Q53FT3 whole entry, looked up): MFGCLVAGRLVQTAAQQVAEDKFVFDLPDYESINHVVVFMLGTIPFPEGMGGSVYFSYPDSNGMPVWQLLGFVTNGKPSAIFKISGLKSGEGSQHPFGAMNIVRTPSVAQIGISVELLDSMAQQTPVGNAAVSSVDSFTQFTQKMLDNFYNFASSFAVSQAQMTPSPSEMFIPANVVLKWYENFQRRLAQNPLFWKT
# Sequence of UniProt Q8NCW6 (Q8NCW6 whole entry, looked up): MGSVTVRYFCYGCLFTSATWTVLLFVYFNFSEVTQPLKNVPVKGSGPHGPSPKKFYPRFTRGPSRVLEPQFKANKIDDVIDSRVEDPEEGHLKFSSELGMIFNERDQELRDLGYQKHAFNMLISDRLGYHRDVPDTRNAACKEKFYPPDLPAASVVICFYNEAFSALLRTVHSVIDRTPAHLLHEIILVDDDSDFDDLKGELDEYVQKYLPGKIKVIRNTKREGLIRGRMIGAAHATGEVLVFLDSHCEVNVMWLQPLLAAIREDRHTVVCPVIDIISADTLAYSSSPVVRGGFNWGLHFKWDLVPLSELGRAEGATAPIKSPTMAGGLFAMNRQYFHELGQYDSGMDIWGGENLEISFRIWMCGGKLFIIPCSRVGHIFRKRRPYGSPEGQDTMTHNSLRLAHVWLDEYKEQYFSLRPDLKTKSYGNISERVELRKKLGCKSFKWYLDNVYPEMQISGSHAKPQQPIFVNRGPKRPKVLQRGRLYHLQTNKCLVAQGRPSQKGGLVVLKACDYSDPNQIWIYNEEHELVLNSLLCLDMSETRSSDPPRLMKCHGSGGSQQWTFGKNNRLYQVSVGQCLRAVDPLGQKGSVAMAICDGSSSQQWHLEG
# Sequence of UniProt Q49A26 (Q49A26 whole entry, looked up): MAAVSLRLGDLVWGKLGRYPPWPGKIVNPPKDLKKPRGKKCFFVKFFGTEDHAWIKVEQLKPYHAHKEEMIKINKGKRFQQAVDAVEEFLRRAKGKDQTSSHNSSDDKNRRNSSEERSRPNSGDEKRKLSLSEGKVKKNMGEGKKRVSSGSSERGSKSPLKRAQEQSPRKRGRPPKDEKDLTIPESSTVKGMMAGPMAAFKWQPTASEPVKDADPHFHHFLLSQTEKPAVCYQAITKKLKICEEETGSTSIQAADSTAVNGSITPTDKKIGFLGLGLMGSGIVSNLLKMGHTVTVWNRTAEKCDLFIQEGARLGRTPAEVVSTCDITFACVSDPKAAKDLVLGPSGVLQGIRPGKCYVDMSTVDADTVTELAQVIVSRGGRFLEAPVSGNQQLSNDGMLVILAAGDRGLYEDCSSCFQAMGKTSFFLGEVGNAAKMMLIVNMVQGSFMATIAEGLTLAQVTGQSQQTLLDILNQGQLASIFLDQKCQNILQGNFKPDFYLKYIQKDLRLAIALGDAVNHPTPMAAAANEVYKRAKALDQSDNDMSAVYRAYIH
# Sequence of UniProt O00165 (O00165 whole entry, looked up): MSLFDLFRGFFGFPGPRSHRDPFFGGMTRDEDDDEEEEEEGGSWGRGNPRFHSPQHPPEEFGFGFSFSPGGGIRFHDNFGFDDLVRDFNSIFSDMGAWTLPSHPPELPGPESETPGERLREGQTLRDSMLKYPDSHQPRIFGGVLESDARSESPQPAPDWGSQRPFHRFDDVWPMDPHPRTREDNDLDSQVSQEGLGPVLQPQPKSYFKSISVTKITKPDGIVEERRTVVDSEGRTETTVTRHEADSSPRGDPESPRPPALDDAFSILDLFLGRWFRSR
# Sequence of UniProt Q5SSJ5 (Q5SSJ5 whole entry, looked up): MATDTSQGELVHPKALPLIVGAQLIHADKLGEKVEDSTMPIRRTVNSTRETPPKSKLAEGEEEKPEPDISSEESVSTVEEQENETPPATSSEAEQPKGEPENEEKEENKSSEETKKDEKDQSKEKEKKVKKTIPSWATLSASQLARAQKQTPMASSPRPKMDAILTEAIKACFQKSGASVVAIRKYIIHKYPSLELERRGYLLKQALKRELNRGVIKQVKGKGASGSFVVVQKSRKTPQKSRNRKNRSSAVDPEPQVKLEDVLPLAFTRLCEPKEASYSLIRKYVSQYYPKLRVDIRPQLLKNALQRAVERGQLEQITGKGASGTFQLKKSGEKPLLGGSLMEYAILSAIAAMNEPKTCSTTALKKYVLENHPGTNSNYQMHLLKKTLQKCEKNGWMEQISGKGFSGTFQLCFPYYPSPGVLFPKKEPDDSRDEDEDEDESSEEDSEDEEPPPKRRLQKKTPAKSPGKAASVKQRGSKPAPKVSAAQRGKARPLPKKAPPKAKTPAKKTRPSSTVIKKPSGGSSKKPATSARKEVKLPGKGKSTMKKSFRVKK
# Sequence of UniProt P52657 (P52657 whole entry, looked up): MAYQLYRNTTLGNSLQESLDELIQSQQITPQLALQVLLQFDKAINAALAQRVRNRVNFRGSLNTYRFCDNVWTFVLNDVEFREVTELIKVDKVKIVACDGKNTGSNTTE
Target,log2 fold change [1],log2 fold change [2],log2 fold change [3],log2 fold change [4],log2 fold change (Nexturastat A),log2 fold change (vemurafenib),log2 fold change [5],log2 fold change [6],log2 fold change (givinostat),log2 fold change (barasertib)
GALK1 isoform 2 (UniProt P51570),0.244,0.004,0.144,0.02,-0.082,0.144,0.183,0.033,0.018,-0.007
HAX1 (UniProt O00165),-0.018,-0.101,0.03,-0.058,0.066,-0.012,0.082,0.045,0.009,0.046
GOLPH3 (UniProt Q9H4A6),0.074,-0.031,-0.017,0.022,-0.017,0.015,0.058,-0.011,-0.007,0.023
GAPVD1 isoform 6 (UniProt Q14C86),0.004,-0.041,0.046,0.019,0.025,0.007,0.13,0.047,0.047,0.034
GLRX3 (UniProt O76003),0.007,-0.033,0.02,0.028,-0.049,0.024,0.139,0.014,0.01,0.054
GTF2A2 (UniProt P52657),0.009,-0.029,0.052,0.03,-0.091,-0.083,-0.017,-0.053,-0.044,0.007
HSPA8 (UniProt E9PK54),0.023,0.034,-0.123,0.006,0.227,-0.036,0.026,-0.098,0.167,-0.023
HIST2H2BF isoform 2 (UniProt Q5QNW6),-0.094,-0.034,-0.202,-0.009,0.78 (active),-0.284,0.529,0.1,0.331,-0.157
FUBP3 (UniProt Q96I24),0.021,-0.018,0.01,0.122,-0.114,0.035,0.018,-0.059,-0.023,-0.012
HMGCR isoform 3 (UniProt P04035),0.131,-0.046,0.061,-0.115,0.074,-0.002,-0.04,-0.043,0.034,0.027
GNAI3 (UniProt P08754),0.125,-0.012,-0.07,-0.021,0.072,0.037,-0.025,0.069,-0.263 (active),0
IFRD2 isoform 2 (UniProt Q12894),0.093,0.035,-0.129,-0.13,0.055,-0.043,0.062,-0.225,-0.2,-0.142
FUCA2 (UniProt Q9BTY2),0.015,0,0.016,-0.02,-0.025,0.005,-0.053,-0.025,-0.028,-0.01
GALNT11 (UniProt Q8NCW6),0.011,0.049,-0.024,-0.041,-0.032,0.009,-0.035,-0.002,0.027,0.118
GPAT4 (UniProt Q86UL3),0.05,-0.004,0.014,-0.004,-0.004,0.036,0.027,0.019,-0.024,0.027
GNL1 (UniProt P36915),0.019,-0.014,0.032,0.036,-0.031,-0.01,0.081,0.002,-0.033,0.017
HIKESHI (UniProt Q53FT3),-0.138,-0.051,0.003,-0.011,-0.037,0.027,0.003,-0.033,-0.008,0.011
GSK3A (UniProt P49840),-0.025,0.009,0.197,0.021,-0.094,-0.023,-0.003,-0.039,-0.053,0.014
GALNT2 (UniProt Q10471),-0.003,-0.035,0.016,0.038,-0.032,0,0.04,0.03,-0.005,0.011
H2AFX (UniProt P16104),-0.088,-0.006,-0.231,-0.073,0.754,-0.232,0.329,0.1,0.328,-0.11
GYS1 (UniProt P13807),0.057,-0.04,-0.068,-0.13,0.515,0.052,-0.01,0.091,0.108,-0.033
HMGN1 (UniProt P05114),0.056,0.027,-0.048,0.078,-0.017,0.004,-0.064,-0.033,-0.119,-0.06
GLYR1 (UniProt Q49A26),0.039,0.032,-0.125,-0.06,0.375 (active),0.054,0.009,0.085,0.091,0.136
HEATR3 (UniProt Q7Z4Q2),0.004,0.116,0.034,0.047,0.016,0.007,0.082,-0.067,0.069,0.144
GSR (UniProt P00390),-0.011,0.022,0.016,0.007,-0.073,-0.027,0.02,-0.026,-0.253 (active),-0.03
HNRNPH1 (UniProt P31943),0.077,-0.044,0.005,0.047,0.201,0.086,0.144,0.029,0.115,0.05
IGF2BP2 (UniProt Q9Y6M1),0.009,-0.001,-0.008,-0.094,0.383,0.065,0,-0.011,0.153,-0.041
HP1BP3 (UniProt Q5SSJ5),0.03,-0.026,-0.025,0.017,0.108,-0.014,0.018,-0.001,0.031,-0.129
GTF2B (UniProt Q00403),-0.018,-0.092,0.097,0.097,-0.031,0.104,0.167,0.017,0.058,0.044
GLS (UniProt O94925),-0.013,-0.072,-0.024,0.034,-0.065,0.096,0.132,0.062,0.041,0.054
